Screening data: PubChem, Paczesny and Yang Labs, IUPUI and University of Michigan
ST2 IL33 inh: inhibitors of human ST2 (IL1RL1) binding to IL-33, primary screen, biochemical, AlphaLISA. Interleukin-1 receptor-like 1 (Homo sapiens), Q01638. AlphaLISA ST2-Fc/biotin-IL-33 interaction, 1 h. inhibition, % for hits at 17 µM. 78,000 compounds, 2.3% hits; in the data active = inhibition above about 30%
Target sequence (Q01638 whole entry, looked up): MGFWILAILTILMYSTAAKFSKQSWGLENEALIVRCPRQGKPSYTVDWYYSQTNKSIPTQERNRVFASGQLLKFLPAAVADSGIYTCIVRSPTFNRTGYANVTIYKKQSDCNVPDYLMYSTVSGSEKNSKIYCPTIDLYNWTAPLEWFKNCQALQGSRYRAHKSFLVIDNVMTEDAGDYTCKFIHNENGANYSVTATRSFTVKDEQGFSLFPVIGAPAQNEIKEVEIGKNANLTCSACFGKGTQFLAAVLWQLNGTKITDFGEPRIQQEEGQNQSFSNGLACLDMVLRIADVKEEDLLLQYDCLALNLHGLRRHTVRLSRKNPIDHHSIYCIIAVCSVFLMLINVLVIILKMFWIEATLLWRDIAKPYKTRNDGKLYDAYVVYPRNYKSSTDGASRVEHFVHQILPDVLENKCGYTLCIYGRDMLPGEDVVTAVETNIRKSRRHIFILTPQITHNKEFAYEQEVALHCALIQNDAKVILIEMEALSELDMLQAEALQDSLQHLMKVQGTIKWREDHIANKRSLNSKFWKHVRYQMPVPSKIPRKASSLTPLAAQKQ
Hits are given with their value. This excerpt belongs to a sample that is enriched for hits.

`Cc1ncsc1CCCNC(=O)c1cnn2c1CCCC2` gave ST2 IL33 inh inactive.
`COc1ccc(C2C3=C(CC(C)(C)CC3=O)Nc3nc(SCc4ccccc4)nn32)cc1` (stereo not drawn) gave ST2 IL33 inh inactive.
Screening CCCCN(CC)C(=O)c1ccc(Br)cc1 returned ST2 IL33 inh inactive.
Screening O=C(COC(=O)c1ccc(Cl)cc1)c1ccc(Br)cc1 returned ST2 IL33 inh inactive.
`Cc1ccc2nc(-c3ccccn3)c(Nc3ccc4c(c3)OCCO4)n2c1` gave ST2 IL33 inh 31%.
For O=C(Nc1ccc(F)c(Cl)c1)C1CCN(S(=O)(=O)c2cccc3cccnc23)CC1 the results were ST2 IL33 inh inactive.
`CSc1nc2c(sc3ccccc32)c(=O)n1Cc1cccnc1` gave ST2 IL33 inh inactive.
For CC(=O)OC(CCCCCCCCCC(C)O)Cc1cc(O)cc(O)c1 (stereo not drawn) the results were ST2 IL33 inh inactive.
For CCC(=O)N(c1ccc(OC)cc1)C1C=CS(=O)(=O)C1 (stereo not drawn) the results were ST2 IL33 inh inactive.
For COc1ccc(C(=O)O/N=C(/N)Cc2ccc(Cl)cc2)cc1 the results were ST2 IL33 inh inactive.
Screening COC(=O)c1c(C)oc2ccc(OC(=O)c3ccccc3C)cc12 returned ST2 IL33 inh inactive.
CC(=O)Nc1ccc(Nc2nc(C)cc(Nc3ccc(C)cc3)n2)cc1 was read as ST2 IL33 inh inactive.
`CC(C)Oc1ccc(C(=O)Nc2c3c(nn2-c2cccc(Cl)c2)CS(=O)C3)cc1` (stereo not drawn) gave ST2 IL33 inh inactive.
`COc1cc(/C=C2\C(=O)N(c3ccccc3)N=C2C)cc(Br)c1O` gave ST2 IL33 inh inactive.
`O=C(CN1C(=O)C2(OCCCO2)c2ccccc21)Nc1ccccc1Cl` gave ST2 IL33 inh inactive.
Screening CN1CCc2c(cc(O)c(O)c2Cl)C(c2cccc(Cl)c2)C1 (stereo not drawn) returned ST2 IL33 inh 39%.
For COc1ccc(OCCN(C)Cc2ccccc2)cc1 the results were ST2 IL33 inh inactive.
Screening CCOC(=O)C1CCCN(C(=O)c2cn(C)c(=O)c3cc(OC)c(OC)cc23)C1 (stereo not drawn) returned ST2 IL33 inh 35.0%.
For COc1cc([N+](=O)[O-])cc(C=Nc2ncccc2O)c1O the results were ST2 IL33 inh 42%.
For COC(=O)c1ccc(C(=O)Nc2sc3c(c2C#N)CCCCC3)cc1 the results were ST2 IL33 inh inactive.
COc1ccc(Nc2ccccc2)c(C)c1 was read as ST2 IL33 inh 37.0%.
Screening CSc1nc2c(c(=O)[nH]1)C(c1cccc(Br)c1)C1=C(CC(C)(C)CC1=O)N2 (stereo not drawn) returned ST2 IL33 inh inactive.
CNC(=O)c1cccc(-c2cc(NCc3cccnc3)nc3[nH]ccc23)c1 was read as ST2 IL33 inh inactive.
Cc1ccc(Nc2cc(C)nc(Nc3ccc(NC(=O)c4ccccc4C)cc3)n2)cc1 was read as ST2 IL33 inh inactive.
COc1cc(CN2CCN(c3ccccc3C)CC2)cc(OC)c1O was read as ST2 IL33 inh inactive.
For Cc1ccc(-c2noc([C@@H]3C[C@H](NC(=O)Nc4cccc(F)c4)CN3C)n2)cc1 the results were ST2 IL33 inh inactive.
O=C(Nc1nc(-c2cc3ccccc3oc2=O)cs1)c1cc(=O)c2ccccc2o1 was read as ST2 IL33 inh inactive.
For Cc1ccc(S(=O)(=O)N2CCCC2)cc1 the results were ST2 IL33 inh inactive.
`Cc1ccc(NC(=O)N2Cc3[nH]cnc3C[C@H]2c2nc(-c3ccc4ccccc4c3)no2)cc1` gave ST2 IL33 inh inactive.
Screening N=C1S/C(=C\c2ccc(N3CCOCC3)cc2)C(=O)N1c1ccc(Br)cc1 returned ST2 IL33 inh 32.0%.
Screening CCc1oc2cc(OC(C)C)ccc2c(=O)c1-c1ccc2c(c1)OCCO2 returned ST2 IL33 inh inactive.
Screening CC(=NCCCn1ccnc1)c1c(C(F)(F)F)[nH]n(-c2nc3ccccc3s2)c1=O returned ST2 IL33 inh inactive.
Cc1ccc(Nc2ncnc3c2cnn3-c2ccccc2)cc1C was read as ST2 IL33 inh inactive.
`Cc1ccc(-c2noc(COc3ccccc3Cl)n2)cc1` gave ST2 IL33 inh inactive.
For CC1=C(C(N)=O)C(c2sccc2C)n2ncnc2N1 (stereo not drawn) the results were ST2 IL33 inh inactive.
COc1ccc(S(=O)(=O)N(CCc2ccccc2)CC(=O)Nc2ccc(C(N)=O)cc2)cc1 was read as ST2 IL33 inh inactive.
For CCCn1c(NCc2cc(Br)ccc2O)nc2ccccc21 the results were ST2 IL33 inh inactive.
Screening N#C/C(=C\c1cccc([N+](=O)[O-])c1)c1nc(-c2ccc3c(c2)OCO3)cs1 returned ST2 IL33 inh inactive.
CCCCC(=O)N1c2ccccc2NC2=C(C(=O)CC(C)(C)C2)C1c1ccc2c(c1)OCO2 (stereo not drawn) was read as ST2 IL33 inh inactive.
For Cc1ccc(C2C(C#N)=C(N)SC(N)=C2C#N)o1 the results were ST2 IL33 inh 32.0%.
Cc1cc([N+](=O)[O-])ccc1NC(=O)COc1ccc(C(C)C)cc1 was read as ST2 IL33 inh inactive.
For Cn1ccc(CC(=O)N2CC[C@@H](N3CCN(c4ccccc4F)CC3)[C@H](O)C2)c1 the results were ST2 IL33 inh inactive.
For COc1ccc(C2=NN(C(=O)CCC(=O)O)C(c3cc4ccc(C)cc4nc3Cl)C2)cc1 (stereo not drawn) the results were ST2 IL33 inh inactive.
For Cc1ccccc1-n1c(N)c(C#N)c2nc3ccccc3nc21 the results were ST2 IL33 inh 30.0%.
For Cc1ccc(S(=O)(=O)N2CCCCC2)cc1C(=O)NC1CCCCC1 the results were ST2 IL33 inh inactive.
COc1ccc(C=C2C(=O)OC(C)(C(C)(C)C)OC2=O)cc1OC (stereo not drawn) was read as ST2 IL33 inh inactive.
For Cc1nc2c(ccc3nc(NC(=O)c4ccccc4)sc32)s1 the results were ST2 IL33 inh inactive.
For O=[N+]([O-])c1cccc2ccc(Nc3ccccn3)nc12 the results were ST2 IL33 inh 31.0%.
Screening CCSc1nc2c(c(=O)[nH]1)C(c1ccncc1)C1=C(CC(C)(C)CC1=O)N2 (stereo not drawn) returned ST2 IL33 inh inactive.
`COc1ccc(CN(C)Cc2ccccc2)cc1` gave ST2 IL33 inh inactive.
For CN(C)C(=O)c1ccc2c(c1)NC(=O)C1CCCCN21 (stereo not drawn) the results were ST2 IL33 inh inactive.
For O=[N+]([O-])c1cc(C=Nc2ccccc2I)ccc1Br the results were ST2 IL33 inh 35.0%.
Cc1ccc2c(c1)C(=O)C(=O)N2 was read as ST2 IL33 inh inactive.
`COCc1cc(C)nc2sc(C(=O)Nc3ccc([N+](=O)[O-])cc3)c(N)c12` gave ST2 IL33 inh inactive.
Screening COc1ccc(-c2c3c(=O)n(C)c(=O)n(C)c3cn2-c2ccc(C)cc2)cc1 returned ST2 IL33 inh inactive.
Screening CCc1ccc(C2CC(c3ccc(F)cc3)n3ncnc3N2)cc1 (stereo not drawn) returned ST2 IL33 inh inactive.
Screening CCCCCn1c(N)c(C#N)c2nc3ccccc3nc21 returned ST2 IL33 inh inactive.
NC(=O)[C@@H]1CCCN1c1ccc(-c2nc(-c3ccccc3F)no2)cn1 was read as ST2 IL33 inh inactive.
COC(=O)c1ccc(-c2noc(CN3CCC(c4ccc(F)cc4)C3)n2)cc1 (stereo not drawn) was read as ST2 IL33 inh inactive.
Screening Cc1ccc(Nc2cc(C)nc(Nc3ccc(NC(=O)C4CCCCC4)cc3)n2)cc1 returned ST2 IL33 inh 30%.
Screening COc1ccc(-n2ncc3c2CC(C)(C)CC3NC(=O)CSc2ncccn2)cc1 (stereo not drawn) returned ST2 IL33 inh inactive.
O=[N+]([O-])c1ccc(N2CCCC2)cc1NCC1CCCO1 (stereo not drawn) was read as ST2 IL33 inh 30%.
For CC1CCc2onc(C(=O)Nc3cccc(Cl)c3)c2C1 (stereo not drawn) the results were ST2 IL33 inh inactive.
